Among all 290,000 compounds or so, about 890 (0.31%) were called active. Rule as the data show it: active = inhibition mostly above about 52% (no sharp cut-off); inactive = mostly below about 76%. The sample as a whole holds a higher share of actives than the screen did.
Experiment: cell-free HIV fusion peptide-binding blockers – biochemical, uHTS, fluorescence dequenching, primary screen (AID 1986)
Settings: 30 min, stronger effect = higher value
[1] = measured here: repeat confirmation average inhibition, at 18.6 µM

O=[N+]([O-])c1ccc(/C=C/C2=NN(c3ccccc3)C(c3ccco3)C2)cc1 (stereo not given)
inhibition (at 20 µM): 35% (inactive)

CCC12CN3CCN(CC(C3)/C1=N\NC(=O)c1ccc(F)cc1)C2
inhibition (at 20 µM): 0.1% (inactive)

COc1ccc(Cc2nc3ccccc3[nH]c2=O)cc1
inhibition (at 20 µM): -2.8% (inactive)

C#CCn1c(-c2cccs2)nc2ccccc21
inhibition (at 20 µM): 0% (inactive)

CCOc1ccc(N2C(=O)C3Sc4[nH]c(=O)sc4C(/C=C/c4ccccc4)C3C2=O)cc1 (stereo not given)
inhibition (at 20 µM): 53.6% (active)

COc1c(O)cc2oc(-c3ccc(O)c(O)c3)cc(=O)c2c1O
inhibition (at 20 µM): 20.2% (inactive)

CCN(CC)C(=O)CSc1nc(O)c(Cc2ccc(OC)cc2)c(=O)[nH]1
inhibition (at 20 µM): 0.3% (inactive)

N#Cc1cccc(NC(=O)CSc2ccc3c4c(cccc24)C(=O)c2ccccc2-3)c1
inhibition (at 20 µM): 74.2% (active)

CN1C(=O)S/C(=C/c2cccn2-c2cccc(C(=O)O)c2)C1=O
inhibition (at 20 µM): 1.9% (inactive)

CC(C)c1ccc(NC(=O)CCNS(=O)(=O)c2ccc3[nH]c(=O)oc3c2)cc1
inhibition (at 20 µM): 2.1% (inactive)

COc1ccccc1N1C(=O)C2C(C(=O)c3ccccc3)=NN(c3ccccc3)C2C1=O (stereo not given)
inhibition (at 20 µM): 72.1% (inactive) | inhibition [1]: 33.6%

CCN(CC)S(=O)(=O)c1ccc(C(=O)/C=C/c2ccc(-c3ccc([N+](=O)[O-])cc3)o2)cc1
inhibition (at 20 µM): 73.1% (active) | inhibition [1]: 88.1%

Cc1ccc(C(=O)O)cc1-c1ccc(/C=C2\SC(=O)N(CC(=O)Nc3ccc4c(c3)OCO4)C2=O)o1
inhibition (at 20 µM): 69.1% (inactive) | inhibition [1]: 25.2%

O=C(O)COc1ccccc1C(Nc1ccccn1)c1cc(Cl)c2cccnc2c1O (stereo not given)
inhibition (at 20 µM): 56.9% (active)

Oc1ccc2ccccc2c1C=Nc1ccccc1Br
inhibition (at 20 µM): 0.3% (inactive)

COc1cccc(/C=c2\sc3nc(-c4cccs4)nn3c2=O)c1OC
inhibition (at 20 µM): 2.8% (inactive)

COc1ccc(/C=C/C(=O)NC(=S)Nc2ccccc2)cc1OC
inhibition (at 20 µM): 1.5% (inactive)

NC(=O)CC1Nc2cccc3cccc(c23)NC1=O (stereo not given)
inhibition (at 20 µM): 57.4% (active)

Cc1ccc(C)c(NC(=O)CSc2nnc(CNC(=O)c3ccco3)n2C)c1
inhibition (at 20 µM): -1.8% (inactive)

Cc1ccc(C(=O)OCC(=O)N(C)C2CCS(=O)(=O)C2)cc1[N+](=O)[O-] (stereo not given)
inhibition (at 20 µM): -0.5% (inactive)

NC(=O)c1ccccc1NCC(=O)c1ccc(Cl)cc1
inhibition (at 20 µM): 1.4% (inactive)

O=C(O)c1cccc(S(=O)(=O)N2CCOCC2)c1
inhibition (at 20 µM): -1% (inactive)

O=C(Nc1cccc2ncccc12)c1ccc(F)cc1
inhibition (at 20 µM): 2.1% (inactive)

CCCCCCc1cc2cc(-c3nnc(-c4ccccc4O)o3)c(=O)oc2cc1O
inhibition (at 20 µM): 65.1% (inactive) | inhibition [1]: 47.7%

CCCCCCCCCCCCCCCC[n+]1ccc(C(N)=O)cc1
inhibition (at 20 µM): -14.2% (inactive)

CCOC(=O)C1=C(CC)OC(N)=C(C#N)C1c1ccc(OC)c(C)c1OC (stereo not given)
inhibition (at 20 µM): -1.8% (inactive)

CCc1nnc(NC(=O)c2ccc(OCc3c(C)noc3C)c(OC)c2)s1
inhibition (at 20 µM): 0.8% (inactive)

O=C(O)CCNc1cc(N2CCN(C(=O)c3ccco3)CC2)c2noc3c2c1C(=O)c1ccccc1-3
inhibition (at 20 µM): 54.7% (active)

N#C/C(=C/c1ccc(N2CCOCC2)o1)C(=O)NC1CCCCC1
inhibition (at 20 µM): 80.5% (active)

CCNc1nc(-c2cc(C)n(Cc3ccco3)c2C)cs1
inhibition (at 20 µM): 59.6% (inactive) | inhibition [1]: 0.3%

O=[N+]([O-])c1nn(-c2ccc3c(c2)OCCO3)n(O)c1=NCc1ccc(F)cc1Cl
inhibition (at 20 µM): 51.7% (active)

Cc1ccc(Cc2c(C)[nH]c(=S)[nH]c2=O)cc1
inhibition (at 20 µM): 0.1% (inactive)

COc1ccc(C)cc1S(=O)(=O)N1CCN(c2ccccc2)CC1
inhibition (at 20 µM): -0.9% (inactive)

Cn1cccc1/C=C1\SC(=S)N(NC(=O)c2cccc(Cl)c2)C1=O
inhibition (at 20 µM): 25.6% (inactive)

N#C/C(=C/c1ccccc1OCc1ccc(F)cc1)c1ccc(C(=O)O)cc1
inhibition (at 20 µM): 31% (inactive)

N#CC1=C(N)n2c(s/c(=C\c3ccco3)c2=O)=C(C#N)C1c1ccco1 (stereo not given)
inhibition (at 20 µM): 26% (inactive)

O=C(NN=C1CCN(Cc2ccccc2)CC1)c1ccccc1O
inhibition (at 20 µM): 3.9% (inactive)

COC(=O)Cn1c2ccc(OC)cc2c2nc3ccccc3nc21
inhibition (at 20 µM): 9.1% (inactive)

N#Cc1c(-c2ccccc2Cl)noc1/C=C/Nc1ccc(C(=O)O)cc1
inhibition (at 20 µM): 53.5% (inactive) | inhibition [1]: 3.7%

O=[N+]([O-])c1cc(/C=N\Nc2nccs2)ccc1O
inhibition (at 20 µM): 71.1% (active)

Clc1cccc(CN2CCN(c3nc4nonc4nc3NC3CC3)CC2)c1
inhibition (at 20 µM): 3.4% (inactive)

O=C(Nc1cccc(C(=O)Nc2ccc(Cl)cn2)c1)c1ccccc1
inhibition (at 20 µM): 7.8% (inactive)

O=C(O)c1ccc(COc2ccccc2/C=C2/NC(=O)N(c3cccc(Cl)c3)C2=O)cc1
inhibition (at 20 µM): 53.3% (active)

CN1CCN(/N=C/c2ccc(-c3ccccc3)cc2)CC1
inhibition (at 20 µM): 0% (inactive)

Clc1ccc(/C=N/NC2=Nc3cccc4cccc2c34)cc1
inhibition (at 20 µM): 43.5% (inactive)

Cc1c(N2C(=O)/C(=C/c3ccccc3)SC2=S)c(=O)n(-c2ccccc2)n1C
inhibition (at 20 µM): -4.2% (inactive)

COc1ccccc1CC(NC(C)=O)C(=O)NC1CCN(C(=O)Nc2cccc(F)c2)CC1 (stereo not given)
inhibition (at 20 µM): -1.2% (inactive)

Cc1cccn2cc(CCNC(=O)c3ccco3)nc12
inhibition (at 20 µM): -0.6% (inactive)

COc1cc(C2CC(=O)N(CC(=O)NCC3CCCO3)c3ccccc3S2)cc(OC)c1OC (stereo not given)
inhibition (at 20 µM): 0.6% (inactive)

Cc1cc(-c2csc(N)n2)c(C)n1Cc1ccco1
inhibition (at 20 µM): 46.3% (inactive)

O=C1C=C(N2CCCCCC2)C(=O)N1c1ccc(Cl)cc1
inhibition (at 20 µM): -1.8% (inactive)

COc1ccc(/C=C/C(=O)NC(=S)Nc2cc3oc4ccccc4c3cc2OC)cc1
inhibition (at 20 µM): 1.6% (inactive)

Cc1cc2nc(-c3ccc(SCc4ccc(C(=O)O)cc4)nc3)[nH]c2cc1C
inhibition (at 20 µM): 56.9% (active)

O=C(CCc1nc2ccccc2[nH]c1=O)N/N=C/c1ccccc1
inhibition (at 20 µM): -0.5% (inactive)

CCN(CC)C(=O)CC(c1ccc(F)cc1)c1ccc(OC)cc1 (stereo not given)
inhibition (at 20 µM): 2% (inactive)

O=C(O)c1ccc(-n2cccc2/C=C2/SC(=O)N(CC(=O)N3CCCC3)C2=O)cc1
inhibition (at 20 µM): 33.4% (inactive)

O=C(O)C(Cc1ccccc1)N1C(=O)CCC1=O (stereo not given)
inhibition (at 20 µM): -1.2% (inactive)

Cc1ccc(-c2csc(NCCn3c(C(F)(F)F)nc4ccccc43)n2)cc1
inhibition (at 20 µM): 1.7% (inactive)

S=c1[nH]nc(C2CCCCC2)o1
inhibition (at 20 µM): 0.3% (inactive)

CCOC(=O)/C(C#N)=C\C=C1C=CN(C)C=C1
inhibition (at 20 µM): 98.3% (active) | inhibition [1]: 52.3%

Cc1cccc(Oc2cc([N+](=O)[O-])cc3c2C(=O)Nc2ccccc2O3)c1
inhibition (at 20 µM): 46.8% (inactive)

CSc1cccc(NC(=O)CCCOc2ccccc2)c1
inhibition (at 20 µM): -0.1% (inactive)

O=C(OCCN1C(=O)c2cccc3c(N4CCOCC4)ccc(c23)C1=O)c1ccc(Cl)cc1Cl
inhibition (at 20 µM): 151% (inactive)

O=c1cc(C(F)(F)F)nc(-c2cccnc2)[nH]1
inhibition (at 20 µM): -1.2% (inactive)

CCOC(=O)CC1C(=O)NCCN1c1nc2ccc(C)cn2c(=O)c1/C=C1\SC(=S)N(CC(C)C)C1=O (stereo not given)
inhibition (at 20 µM): 109% (active) | inhibition [1]: 147%

O=C(O)c1c2c(nc3ccccc13)/C(=C/c1cccc([N+](=O)[O-])c1)CCC2
inhibition (at 20 µM): 2.3% (inactive)

O=C(O)c1cc(Cl)c(Cl)cc1C(=O)N1CCOCC1
inhibition (at 20 µM): 1.9% (inactive)

Cc1cc(/C=C2/C(=O)N(C)C(=S)N2C)ccc1N1CCCC1
inhibition (at 20 µM): 54.2% (active)

C/C(=N\NC(=O)CN(c1ccc(Oc2ccccc2)cc1)S(C)(=O)=O)C(C)(C)C
inhibition (at 20 µM): -0.5% (inactive)

O=C1NN(c2ccccc2)C(=O)/C1=C/c1ccc(Sc2ccc(Cl)cc2)o1
inhibition (at 20 µM): 17.5% (inactive)

CC[n+]1c(/C=C/c2c[nH]c3ccccc23)ccc2cc(C)ccc21
inhibition (at 20 µM): 142% (inactive)

O=c1c(-c2ccccc2)coc2c(CN3CCCCC3)c(O)ccc12
inhibition (at 20 µM): 0.2% (inactive)

O=C(N/N=C/c1c(F)c(F)c(F)c(F)c1F)c1cccc(S(=O)(=O)N2CCOCC2)c1
inhibition (at 20 µM): 0.1% (inactive)

COc1ccc(-c2nc(NC(=O)C3CC(=O)N(c4ccc5c(c4)OCCO5)C3)sc2C)cc1 (stereo not given)
inhibition (at 20 µM): 2.7% (inactive)

O=C(NCc1ccccc1)NC(=O)c1ccc(Cl)cc1
inhibition (at 20 µM): 2.8% (inactive)

Cc1ccc(NC(=O)C2CCN(S(=O)(=O)c3ccc4c(c3)CCCC(=O)N4)CC2)c(Br)c1
inhibition (at 20 µM): 1.8% (inactive)

CSc1nc2ccccc2n1CC(=O)Nc1ccc(C)c(C)c1
inhibition (at 20 µM): 0.9% (inactive)

CN(CC(=O)NC1CCCCC1)S(=O)(=O)c1ccc2c(c1)c(=O)n(C)c(=O)n2C
inhibition (at 20 µM): -0.8% (inactive)

COc1ccc(N=C2S/C(=C\c3ccc(N4CCOCC4)o3)C(=O)N2CCc2c[nH]c3ccccc23)cc1
inhibition (at 20 µM): 14.3% (inactive)

Cc1cc(/C=N/NC(N)=S)c(O)c(/C=N/NC(N)=S)c1
inhibition (at 20 µM): 88.3% (active)

CCNc1ccc(Br)cc(C(=O)/C=C/c2ccc(Cl)cc2Cl)c1=O
inhibition (at 20 µM): 63.3% (inactive) | inhibition [1]: 13.7%

O=C(NCc1cc([N+](=O)[O-])ccc1O)c1cccc(NS(=O)(=O)c2ccccc2)c1
inhibition (at 20 µM): 4% (inactive)

COc1ccc(-c2cc(-c3ccco3)[nH]c(=O)c2C#N)cc1OC
inhibition (at 20 µM): 40.7% (inactive)

Cc1[nH]n(-c2ccccc2)c(=O)c1/C=C1/C=c2ccccc2=N1
inhibition (at 20 µM): -2.5% (inactive)

COc1ccc(/C=C(\C#N)C(=O)c2c(C)[nH]c3ccccc23)cc1OC
inhibition (at 20 µM): -1.1% (inactive)

CCCCNC(=O)Oc1c(Br)cc2sc(=O)oc2c1Br
inhibition (at 20 µM): 54.3% (active)

COc1ccc(NC(=O)CCCN2C(=O)/C(=C\c3ccco3)SC2=S)cc1
inhibition (at 20 µM): 33.7% (inactive)

COc1ccccc1/C=C1\SC(=S)N(C(C(=O)O)c2ccccc2)C1=O (stereo not given)
inhibition (at 20 µM): 30.1% (inactive)

O=C1C=C(O)c2cccc3cccc1c23
inhibition (at 20 µM): 9% (inactive)

CCOC(=O)/C(C#N)=N/Nc1ccc(S(=O)(=O)N2CCc3ccccc32)cc1
inhibition (at 20 µM): 5.4% (inactive)

CCNC(=S)NS(=O)(=O)c1ccc(C)cc1
inhibition (at 20 µM): -1.7% (inactive)
